TbPYK inhibitor: qHTS of Trypanosoma Brucei Inhibitors. Potency, µM (doses to about 76.8 µM), hits mostly inhibitors. 0.12% of 410,000 active. TbPYK enzyme, Kinase-Glo Plus ATP luminescence, 45 min. AID 624173, 2012. pyruvate kinase (Trypanosoma brucei), Q57TT1; also: nearly all actives have a fitted effect of over 50% in size
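Activity of T. brucei pyruvate kinase was followed by Kinase-Glo Plus luminescence after the enzyme reacted 45 min at room temperature with 130 uM ADP (final) and substrate. Test compounds were added before ADP at multiple concentrations.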
Shiga inhibitor: A qHTS for Small Molecule Inhibitors of Shiga Toxin. inhibition, % at 38.7 µM. Vero cells, Shiga toxin protein synthesis inhibition reporter. 9.2% of 290,000 active; in the data active = inhibition mostly above about 28%, no sharp cut-off; inactive = mostly below about 43%
Cycloheximide cs: Cycloheximide Counterscreen for Small Molecule Inhibitors of Shiga Toxin; cell reporter, cycloheximide protein synthesis inhibition counterscreen; max response, %; 12% of 300,000 active; AID 2314, 2010; in the data active = max response mostly above about 13%, no sharp cut-off; inactive = mostly below about 14%; also: read at 38.3 µM for the half of the compounds with a filed dose
NS1 function inh: qHTS Assay for Inhibitors of Influenza NS1 Protein Function; Potency, µM (doses to about 46.1 µM); 0.4% of 270,000 active; calls by dose curve; also: actives are rising curves; nearly all actives have a fitted effect of over 50% in size
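Recovery from NS1-induced slow growth read by OD600 in budding yeast switched to galactose assay medium (pH 6.0, -URA) at 1:100 dilution. Compound 23 nl per well; the matching strain lacking NS1 serves as control.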
SARS PLpro yeast: qHTS of Yeast-based Assay for SARS-CoV PLP; S. cerevisiae expressing SARS-CoV PLpro, growth rescue; Potency, µM (top dose mostly 32.9 µM), most hits filed as activators; 0.19% of 330,000 active; AID 485353, 2010; calls by dose curve; also: nearly all actives have a fitted effect of over 55% in size
LmPK inhibitor: qHTS Assay for Inhibitors of Leishmania Mexicana Pyruvate Kinase (LmPK); Q27686; purified LmPK, Kinase-Glo ATP luminescence, 1 h; Potency, µM (titrated, usually from 57.5 µM), hits mostly inhibitors; 0.37% of 290,000 active
Target sequence (Q27686 whole entry, looked up): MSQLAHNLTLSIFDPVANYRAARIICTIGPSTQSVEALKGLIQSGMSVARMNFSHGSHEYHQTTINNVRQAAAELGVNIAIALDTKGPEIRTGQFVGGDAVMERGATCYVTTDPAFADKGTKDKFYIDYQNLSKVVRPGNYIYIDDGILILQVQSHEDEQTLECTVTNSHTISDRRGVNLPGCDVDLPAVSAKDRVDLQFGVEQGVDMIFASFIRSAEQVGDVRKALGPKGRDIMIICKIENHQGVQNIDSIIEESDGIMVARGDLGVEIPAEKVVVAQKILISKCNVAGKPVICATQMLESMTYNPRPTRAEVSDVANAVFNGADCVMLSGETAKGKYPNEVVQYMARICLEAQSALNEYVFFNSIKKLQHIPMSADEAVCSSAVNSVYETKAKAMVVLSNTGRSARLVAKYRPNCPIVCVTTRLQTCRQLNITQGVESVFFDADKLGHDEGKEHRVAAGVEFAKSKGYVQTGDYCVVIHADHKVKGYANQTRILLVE
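Purified LmPK (0.1 nM) converted ADP (0.1 mM) to ATP with PEP (0.5 mM) in imidazole buffer pH 7.2 with KCl and MgCl2, 1 h at room temperature. ATP was read by Kinase-Glo luminescence; data normalized to uninhibited and no-enzyme controls.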
A number is an active result; n = inactive; u = inconclusive; x = no result given; + = active, no number; [ ] = remark or other dose. The entries come from a sample that favours hits as a whole. Unless noted, calls follow the shape of the dose curve; as a rule, active = well fitted curve in the direction sought with a large enough effect; inconclusive = small, poorly fitted or top-dose-only effect, or another doubt; inactive = no such curve, though single readings can be large; an effect the other way counts as inactive or inconclusive.

SMILES	TbPYK inhibitor	Shiga inhibitor	Cycloheximide cs	NS1 function inh	SARS PLpro yeast	LmPK inhibitor
O=C(CN1C(=O)COc2ccccc21)N(Cc1ccccc1)Cc1ccccn1	n	n	35	n	n	n
Cc1ccc([N+](=O)[O-])c(OCCn2cnc3ccccc32)c1	n	n	n	n	n	n
CN(C(=O)COc1cccc(C#N)c1)C1CCS(=O)(=O)C1 (centres undefined)	n	x	x	x	n	x
C/C(CC(=O)Nc1ccc(Cl)cc1)=N\NC(=O)C(=O)N1CCCCC1	n	52	16	n	n	n
O=C(Nc1nc(-c2ccccc2)cs1)c1ccc(Br)o1	n	107.0	31.5	n	n	n
COc1ccc(C(c2c(NC(=O)c3ccco3)sc(C)c2C)N2CCOCC2)cc1OC (centres undefined)	n	x	x	x	n	x
c1ccc2sc(N3CCCCC3)nc2c1	n	x	x	x	x	x
COc1ccc(Oc2ccc(C(F)(F)F)cc2N)cc1	n	56	29	n	n	n
COc1ccc(C2C(=O)N(C3CCC(C)CC3)CC(=O)N2Cc2ccccc2Cl)cc1OC (centres undefined)	n	x	x	x	x	x
Oc1cccc(NC(=S)Nc2ccc(SC(F)F)cc2)c1	n	n	21.3	n	n	n
Oc1ccccc1/C=N/NC(=S)NCCc1ccccc1	n	n	n	n	n	n
O=C(c1ccc2c(c1)OCO2)N1CCc2ccccc2C1	n	55.1	70.4	n	n	n
Cc1nc2sc(C(=O)OC(C)C)c(N)c2c(C)c1C	n	41	19	x	n	n
C=C/C(C)=C/[C@@]1(C)SC(=O)C(C)=C1O	x	x	x	n	x	x
CC(C)(C)NC(=O)Nc1ccc2nccnc2c1	n	88	29	n	n	n
CC1=C(C(=O)OCc2ccccc2)C(c2ccccc2Br)NC(=O)N1 (centres undefined)	n	n	n	n	n	n
Cc1csc(C(=O)NN)c1N(C)C	n	73.9	32.3	n	n	n
O=[N+]([O-])c1ccccc1/C=N/N1CCN(Cc2ccccc2)CC1	n	x	45.3	n	n	n
CC1CCCN(c2oc(-c3cccc4ccccc34)nc2C#N)C1 (centres undefined)	n	n	n	n	n	n
O=C(Nc1ccc(-n2ccc(C(F)(F)F)n2)cc1)Nc1cccc(Cl)c1	x	50	31	n	n	n
COc1cc(-c2nc3ncccn3c2Nc2ccc(C)cc2C)ccc1O	n	x	x	x	x	x
CC[C@@H]1CC(=O)N(SC[C@H](N)C(=O)O)C1=O	x	x	x	n	x	x
CC(=O)c1cccc(NC(=O)c2ccco2)c1	n	n	n	n	n	n
O=C(Nc1cc2c(cc1Cl)OCCCO2)c1ccco1	n	105.2	79.9	n	n	n
Cc1c(C(=O)NCCc2ccc(Cl)cc2)sc2nc3n(c(=O)c12)CCCC3	n	x	x	x	x	x
SMILES	TbPYK inhibitor	Shiga inhibitor	Cycloheximide cs	NS1 function inh	SARS PLpro yeast	LmPK inhibitor
NC(=O)c1ccccc1NC(=O)Nc1cccc2ccccc12	n	n	36.0	x	n	n
COc1ccc(NC(=O)N2c3ccccc3C(C)=CC2(C)C)cc1	n	38	20	x	n	n
Cc1ccc(CNC(=O)CSc2nc(=O)[nH]c3c2CCCC3)cc1	n	x	x	x	x	x
NNc1ccc(Cl)nn1	n	n	22	n	n	n
CCCn1nnc(NC(=O)/C=C/c2ccco2)n1	n	n	n	n	n	n
COc1ccc2[nH]cc(CCNC(=O)Cc3ccc(Cl)cc3)c2c1	n	n	n	n	n	n
CCNC(=O)C1(C)CCCN(C(=O)c2cc(C)nn2C(C)(C)C)C1 (centres undefined)	n	x	x	x	x	x
COc1ccc(C(=O)COC(=O)c2cc(-c3ccccc3)nc3c(C)cccc23)cc1	n	x	x	x	x	x
O=c1c(-c2cc(-c3ccc(F)cc3)nc3c2COc2ccc(Cl)cc2-3)coc2ccc(F)cc12	n	x	x	x	x	x
Cc1ccc(SCc2cn3ccccc3n2)cc1	n	66	32	n	n	n
Cn1c(=O)[nH]c2nnc(-c3ccc(Cl)c(Cl)c3)nc2c1=O	n	50.3	25.5	n	n	u
NS(=O)(=O)c1ccc(NNC(=O)c2ccccc2C(=O)O)cc1	n	n	28.6	n	n	n
O=C(COc1ccccc1)N1CCN(C(=O)c2ccc([N+](=O)[O-])cc2)CC1	n	n	48	n	n	u
COc1cccc(CNC(=O)CCC2CCCN(C(=O)c3cc(C)on3)C2)c1 (centres undefined)	n	n	n	n	n	n
N#Cc1cccc(NC(=O)N2CC[C@@]3(CCCN(C(=O)c4cccc(F)c4)C3)C2)c1	n	x	x	x	x	x
O=S(=O)(c1ccc(-c2cnc(C3CC3)o2)cc1)N1CCN(c2ccc(F)cc2)CC1	n	x	x	x	x	x
CN(C)C(=O)c1cc(C(=O)c2ccc(F)cc2F)c[nH]1	n	102	16	n	n	n
Clc1ccsc1-c1ccc2ccccc2n1	n	107	57	n	n	n
N=C1CCC(=N)c2c1c(O)c1ccccc1c2O	u	n	12.8	n	n	n
COc1cc(/C=C2\SC(=S)N(Nc3ccccc3)C2=O)ccc1O	n	62	51	n	n	n
Clc1ccccc1NN=Cc1ccccn1	n	x	x	x	x	x
C=CCn1c(SCC(=O)Nc2ccc(F)cc2F)nnc1-c1cnccn1	n	45	26	n	n	n
CCCNC(=O)c1cc(C2CCCCN2C(=O)c2cc(OC)c(C)c(OC)c2)on1 (centres undefined)	n	x	x	x	x	x
CN(C#N)c1nccc(-c2cccs2)n1	n	n	n	x	n	n
Cc1c(C(=O)Nc2ccccc2)sc2nc(-c3cc4ccccc4oc3=O)[nH]c(=O)c12	n	x	x	x	x	x
SMILES	TbPYK inhibitor	Shiga inhibitor	Cycloheximide cs	NS1 function inh	SARS PLpro yeast	LmPK inhibitor
FC(F)(F)c1ccccc1-n1c(-c2ccco2)n[nH]c1=S	u	30	21	n	n	n
CC1=C(C(=O)Nc2ccc(C)cc2C)C(c2cccs2)n2nc(SCc3ccccc3Cl)nc2N1 (centres undefined)	n	x	x	x	x	x
Cc1cccc(N2CCN(C(=O)c3cc(S(=O)(=O)N4CCC(C)CC4)cn3C)CC2)c1C	n	x	x	x	x	x
NC(N)=NCCC[C@H](N)C(=O)NCC(=O)N[C@@H](CC(=O)O)C(=O)N[C@@H](CO)C(=O)O	x	n	n	x	x	x
Cc1cccc(N=C2NC(=O)/C(=C/c3cccs3)S2)c1	n	+	34	n	n	n
Cc1ccc(NC(=O)CSC2=C(C#N)C(c3ccco3)C3=C(CCCC3=O)N2)cc1 (centres undefined)	n	n	18.6	u	n	n
O=C1CCCN1CCCNc1ncnc2c1cnn2-c1ccc(Cl)cc1	n	28.5	27.6	n	n	n

Compound activity as filed in PubChem.
